# Counter-ions that a name gives are not always drawn.
# System: HL-1
# Assay: relative cell viability (CellTiter-Glo) vs DMSO control (% of DMSO control); higher = more viable cells
# Summary of the method: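 HL-1 mouse atrial cardiomyocytes were seeded into 384-well plates at 1000 cells per well along with compounds at 40, 200, 1000 or 5000 nM in 0.01% DMSO. After one day, the cells were moved to a hypoxic workstation (1% O2) for 48 h and then reoxygenated for 24 h in a normal incubator, while others remained in normoxia for the same period. Cell viability was measured by CellTiter-Glo luminescence and normalised to vehicle-treated control cells.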
# [1] = oxygen condition: hypoxia 48 h (1% O2) + reoxygenation 24 h, 40 nM
# [2] = oxygen condition: hypoxia 48 h (1% O2) + reoxygenation 24 h, 200 nM
# [3] = oxygen condition: hypoxia 48 h (1% O2) + reoxygenation 24 h, 1000 nM
# [4] = oxygen condition: hypoxia 48 h (1% O2) + reoxygenation 24 h, 5000 nM
# [5] = oxygen condition: normoxia 72 h, 40 nM
# [6] = oxygen condition: normoxia 72 h, 200 nM
# [7] = oxygen condition: normoxia 72 h, 1000 nM
# [8] = oxygen condition: normoxia 72 h, 5000 nM
SMILES,relative cell viability [1],relative cell viability [2],relative cell viability [3],relative cell viability [4],relative cell viability [5],relative cell viability [6],relative cell viability [7],relative cell viability [8]
COCCc1ccc(OCC(O)CNC(C)C)cc1 (stereo not given) [Metoprolol tartrate],101,98,105,111,77.9,103,103,111
COc1cc2nc(N3CCN(C(=O)C4COc5ccccc5O4)CC3)nc(N)c2cc1OC (stereo not given) [Doxazosin mesylate],104,107,108,106,105,102,103,114
O=S(=O)(O)c1cc(O)ccc1O [Ethamsylate],105,101,105,109,96.6,101,96.8,107
N=C(N)N/N=C/c1c(Cl)cccc1Cl [Guanabenz acetate],96.3,113,105,99.1,101,99.6,98.7,98.9
COc1ccc(-c2nc3cc(C4=NNC(=O)CC4C)ccc3[nH]2)cc1 (stereo not given) [Pimobendan],107,108,99.1,109,109,102,114,111
CN(c1nccc(=O)[nH]1)C1CCN(c2nc3ccccc3n2Cc2ccc(F)cc2)CC1 [Mizolastine],97.1,98.1,101,108,97.3,94.6,101,107
Nc1ccc(C(=O)O)c(O)c1 [Aminosalicylate sodium],95.2,102,102,108,105,105,114,108
C[C@H](N[C@@H](CCc1ccccc1)C(=O)O)C(=O)N1CCC[C@H]1C(=O)O [Enalaprilat dihydrate],104,106,102,110,104,99,107,109
C=CC[C@@H]1/C=C(\C)C[C@H](C)C[C@H](OC)[C@H]2O[C@@](O)(C(=O)C(=O)N3CCCC[C@H]3C(=O)O[C@H](/C(C)=C/[C@@H]3CC[C@@H](O)[C@H](OC)C3)[C@H](C)[C@@H](O)CC1=O)[C@H](C)C[C@@H]2OC,102,105,102,101,109,106,106,105
CC(C)n1c(/C=C/C(O)CC(O)CC(=O)O)c(-c2ccc(F)cc2)c2ccccc21 (stereo not given) [Fluvastatin sodium],88.9,57.3,17.3,3.7,101,83.5,28.6,4.76
CCOc1nc2cccc(C(=O)O)c2n1Cc1ccc(-c2ccccc2-c2noc(=O)[nH]2)cc1 [Azilsartan],104,108,111,115,109,110,114,111
CO[C@@H]1[C@@H](OC(N)=O)[C@@H](O)[C@H](Oc2ccc3c(O)c(NC(=O)c4ccc(O)c(CC=C(C)C)c4)c(=O)oc3c2C)OC1(C)C [Novobiocin sodium],100,102,102,110,97.1,99.2,101,113
C[N+]1(C)CCC(=C(c2ccccc2)c2ccccc2)CC1 [Diphemanil methylsulfate],104,100,104,104,102,104,106,100
CN1CCC(OC(c2ccccc2)c2ccccc2)CC1 [Diphenylpyraline HCl],102,96.9,99.3,110,96.9,103,102,100
Cc1c(O)c(=O)ccn1C [Deferiprone],108,102,102,112,100,102,107,111
N=C(N)Nc1ccc(C(=O)Oc2ccc3cc(C(=N)N)ccc3c2)cc1 [Nafamostat mesylate],103,104,108,105,105,110,111,107
O=C(O)C[C@H](O)C[C@H](O)/C=C/c1c(C2CC2)nc2ccccc2c1-c1ccc(F)cc1 [Pitavastatin calcium],109,109,85.5,7.03,117,109,88.9,4.53
CO[C@H]1O[C@@H]2O[C@@]3(C)CC[C@H]4[C@H](C)CC[C@@H]([C@H]1C)[C@@]24OO3 [Artemether],104,103,100,60.3,103,102,98.3,93.2
C=CCc1cc(OC)c(O)c(C(=O)NCCO)c1 [Alibendol],103,102,108,113,101,104,112,115
Cc1cnc(C(=O)O)c[n+]1[O-] [Acipimox],105,104,109,116,101,104,107,108

SMILES,relative cell viability [1],relative cell viability [2],relative cell viability [3],relative cell viability [4],relative cell viability [5],relative cell viability [6],relative cell viability [7],relative cell viability [8]
C[C@@H]1CC(=O)NN=C1c1ccc(NN=C(C#N)C#N)cc1 [Levosimendan],101,103,102,108,95.9,103,105,103
CCCC(=O)[O-].[Na+] [Sodium butyrate],103,101,99.4,107,98.7,99.2,105,107
COc1ccccc1N1CCN(CC(O)COc2cccc3ccccc23)CC1 (stereo not given) [Naftopidil],103,101,104,101,102,100,102,103
CCN[C@H]1CN(CCCOC)S(=O)(=O)c2sc(S(N)(=O)=O)cc21 [Brinzolamide],101,84.5,62.4,3.36,98.2,81.9,57.5,3.09
CCCCNc1cc(C(=O)O)cc(S(N)(=O)=O)c1Oc1ccccc1 [Bumetanide],102,108,110,113,105,96.8,112,118
COC(=O)C1=C(C)NC(C)=C(C(=O)OC2CCCN(Cc3ccccc3)C2)C1c1cccc([N+](=O)[O-])c1 (stereo not given) [Benidipine hydrochloride],104,113,109,25,114,109,102,24
O=C1N=C(O)NC1(c1ccccc1)c1ccccc1 [Phenytoin sodium],96.1,96.2,95.6,111,94.5,101,101,107
CCCN(CCC)S(=O)(=O)c1ccc(C(=O)O)cc1 [Probenecid],103,109,108,110,101,104,109,115
O=C1c2ccccc2C(=O)C1c1ccccc1 [Phenindione],97,105,95.1,113,108,107,102,108
CC#CCn1c(N2CCC[C@@H](N)C2)nc2c1c(=O)n(Cc1nc(C)c3ccccc3n1)c(=O)n2C [Linagliptin],96.7,103,104,105,106,105,107,106
Nc1cc(N2CCCCC2)nc(N)[n+]1[O-] [Minoxidil],108,106,118,113,114,109,112,111
COc1cc(C(C)=O)ccc1OCCCN1CCC(c2noc3cc(F)ccc23)CC1 [Iloperidone],108,104,107,107,99.6,109,119,109
COc1cc2c(cc1OC)C(=O)C(CC1CCN(Cc3ccccc3)CC1)C2 (stereo not given) [Donepezil HCl],106,106,110,106,95.9,102,103,107
CNCC(O)c1ccc(O)c(O)c1 (racemic) [DL-Adrenaline],100,97.8,67.7,15.5,107,93.8,63.6,11.8
C[C@]12CC[C@@H]3c4ccc(O)cc4CC[C@H]3[C@@H]1CC[C@@H]2O [Estradiol],105,98.2,100,94,101,103,100,100
NS(=O)(=O)Cc1noc2ccccc12 [Zonisamide],105,108,107,115,108,112,116,103
CCCCc1nc(Cl)c(CO)n1Cc1ccc(-c2ccccc2-c2nnn[nH]2)cc1 [Losartan potassium],111,107,114,108,103,108,108,110
CC/C(=C(/CC)c1ccc(O)cc1)c1ccc(O)cc1 [Diethylstilbestrol],105,106,107,109,108,96.7,108,112
Nc1ncn([C@H]2C[C@H](O)[C@@H](CO)O2)c(=O)n1 [Decitabine],103,104,94.1,65.4,101,104,91.2,58.2
CCOC(=O)[C@H](CCc1ccccc1)N[C@@H](C)C(=O)N1C(=O)N(C)C[C@H]1C(=O)O [Imidapril],111,103,99.3,115,110,103,104,113
